# Assay outcomes from PubChem.
# Shown are actives, neighbours in structure and some others; about 12% of the full set was active somewhere.
# USP17 block – inhibitors of human USP17 deubiquitinase | Ubiquitin carboxyl-terminal hydrolase 17-like protein 5 (Homo sapiens), A8MUK1 | purified USP17, Ub-rhodamine cleavage fluorescence, 3 h | inhibition, % at 50 µM | hit rate 6.5% among 47,000
# USP7 block – inhibitors of human USP7 deubiquitinase; Ubiquitin carboxyl-terminal hydrolase 7 (Homo sapiens), Q93009; purified USP7, Ub-rhodamine cleavage fluorescence; inhibition, % at 20 µM; hit rate 0.3% among 47,000
# UCHL1 inh – inhibitors of human UCHL1 deubiquitinase; purified UCHL1, Ub-rhodamine cleavage fluorescence; hit rate 0.2% among 47,000; AID 1645859, 2021; Ubiquitin carboxyl-terminal hydrolase isozyme L1 (Homo sapiens), P09936; inhibition, % at 20 µM
# USP8 block – inhibitors of human USP8 deubiquitinase. Ubiquitin carboxyl-terminal hydrolase 8 (Homo sapiens), P40818. purified USP8, Ub-rhodamine cleavage fluorescence, 30 min. inhibition, % at 20 µM. hit rate 4.2% among 47,000
# USP30 inh – inhibitors of human USP30 deubiquitinase; Ubiquitin carboxyl-terminal hydrolase 30 (Homo sapiens), Q70CQ3; purified USP30, Ub-rhodamine cleavage fluorescence; inhibition, % at 25 µM; hit rate 5.3% among 47,000
# USP10 inh – inhibitors of human USP10 deubiquitinase. Ubiquitin carboxyl-terminal hydrolase 10 (Homo sapiens), Q14694. purified USP10, Ub-rhodamine fluorescence, 60 min. inhibition, % at 20 µM. hit rate 1.1% among 47,000. AID 1645856, 2021
# Target sequence (Q14694 whole entry, looked up): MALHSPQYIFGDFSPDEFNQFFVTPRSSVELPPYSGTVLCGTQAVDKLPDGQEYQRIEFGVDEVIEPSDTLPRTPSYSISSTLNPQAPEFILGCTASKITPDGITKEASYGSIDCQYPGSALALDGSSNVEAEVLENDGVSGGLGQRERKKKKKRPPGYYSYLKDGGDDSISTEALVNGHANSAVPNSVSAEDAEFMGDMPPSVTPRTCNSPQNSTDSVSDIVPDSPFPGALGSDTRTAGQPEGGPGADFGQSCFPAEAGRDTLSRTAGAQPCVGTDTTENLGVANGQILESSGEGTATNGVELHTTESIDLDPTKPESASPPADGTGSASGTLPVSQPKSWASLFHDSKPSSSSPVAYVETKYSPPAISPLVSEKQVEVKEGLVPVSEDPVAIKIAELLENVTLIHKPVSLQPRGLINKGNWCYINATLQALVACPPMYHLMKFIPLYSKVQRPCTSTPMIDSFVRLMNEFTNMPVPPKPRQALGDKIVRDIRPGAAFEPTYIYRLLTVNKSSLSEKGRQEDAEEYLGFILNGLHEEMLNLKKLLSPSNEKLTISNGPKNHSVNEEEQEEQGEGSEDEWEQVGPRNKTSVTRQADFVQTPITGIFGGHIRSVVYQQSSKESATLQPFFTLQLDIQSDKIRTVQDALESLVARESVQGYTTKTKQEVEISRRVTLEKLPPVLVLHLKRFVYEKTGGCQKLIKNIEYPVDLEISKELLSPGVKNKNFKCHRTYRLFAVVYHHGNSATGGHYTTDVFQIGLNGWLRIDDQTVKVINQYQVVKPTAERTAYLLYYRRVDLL
# Hits are given with their value; 0 = inactive; - = no result shown. Rule as the data show it: active = inhibition above about 30%; inactive = the rest.
SMILES,USP17 block,USP7 block,UCHL1 inh,USP8 block,USP30 inh,USP10 inh
COc1cc2c(oc(=O)c3cc(C)cc(OC)c32)c2c([C@@H]3OC(C)[C@@H](O)[C@@](C)(O)C3O)ccc(O)c12 (some centres undefined),79,0,0,59,0,0
O=C1CC(c2ccc(Cl)cc2)n2nc(NC(=O)c3cccs3)nc2N1 (centres undefined),0,0,0,0,0,0
COc1cc(C2CC(=O)c3cnc(N4CCc5ccccc54)nc3C2)cc(OC)c1OC (centres undefined),0,0,0,0,0,0
Cc1cc(=O)n(C)c2c(O)c3c(cc12)c(C)cc(=O)n3C,77,0,30,50,0,0
CC(OC(=O)c1ccc(N(C)C)cc1)C(=O)Nc1ccc2c(c1)OCCO2 (centres undefined),40,0,0,0,0,0
CCOC(=O)Cc1cc(=O)n2[nH]c(-c3ccc(C)cc3)cc2n1,30.6,0,0,0,0,0
Cc1c(C)n(C)c2ccc(C(=O)N3CCN(c4ccccn4)CC3)cc12,0,0,0,0,0,0
O=C(NCc1ccccn1)c1cn(-c2ccc(F)cc2)nn1,0,0,0,0,0,0
CCOC(=O)CSc1nc2nccnc2c(=O)n1Cc1ccccc1Cl,0,0,0,0,0,0
Cc1cc2nc(NCCc3ccccc3)c3ccccc3n2n1,0,0,0,0,0,0
Cc1ccc(CCNC(=O)CN2CCN(Cc3cccc(C)c3)C2=O)cc1,0,0,0,0,0,0
Cc1ccc(CNC(=O)c2cc(OCc3ccccc3)nc3ccccc23)cc1,0,0,0,0,0,0
Cc1ccc(N2CC(C(=O)NCCc3ccc(Cl)cc3)CC2=O)cc1 (centres undefined),40.5,0,0,0,0,0
Cc1ccn2cc(-c3ccc(NC(=O)C(C)Oc4ccccc4)cc3)nc2n1 (centres undefined),0,0,0,40.0,0,0
O=C(NCc1ccco1)N1CCCn2nc(-c3cccnc3)cc2C1,31.0,0,0,0,0,0
Cc1ccc(CNC(=O)c2ccc(N3C(=O)[C@@H]4Cc5ccccc5CN4C3=O)cc2)cc1,61.9,0,0,0,48.9,0
O=C(C1CCCC1)N1CCC(c2nc3c(nnn3Cc3ccccc3Cl)c(=O)[nH]2)CC1,0,0,0,0,39,0
O=C(O)c1cn(CCc2ccccc2)nc1S(=O)(=O)N1CCOCC1,0,0,0,0,0,0
COc1ccc(/C=C/C(=O)Nc2nc3n(n2)C(c2ccccc2)CC(=O)N3)cc1 (centres undefined),0,0,0,73,31,0
C[C@]12C(=O)N(Cc3ccco3)CC(=O)N1CC(c1ccc(Cl)cc1)c1c2[nH]c2ccccc12 (some centres undefined),31.4,0,0,0,0,0
CCN1CCN(C(=O)CCCN(c2ccccc2)S(C)(=O)=O)CC1,62.1,0,0,0,35.0,0
N#Cc1cccc(NC(=O)c2cc(C3CC3)n3nccc3n2)c1,0,0,0,0,0,0
CCOC(=O)c1cc(=O)c2ccc(OCC(=O)Nc3ccc4c(c3)OCCO4)cc2o1,-,0,0,64.8,0,0
CCCc1noc(-c2ccc(-n3ncc(C(=O)N4CCN(C)CC4)c3C)nc2)n1,0,0,0,0,30,0
Cc1ccc2nc(SCC(=O)N3CCN(c4ncccn4)CC3)[nH]c2c1,0,0,0,0,0,0
SMILES,USP17 block,USP7 block,UCHL1 inh,USP8 block,USP30 inh,USP10 inh
CN(C)CC(=O)N1CCCCC1c1ccc2c(=O)n(C)c(=O)n(C)c2n1 (centres undefined),0,0,0,0,0,0
O=C(c1ccc(Cl)cc1)N1CCN(c2cnn3cnnc3c2)CC1,0,0,0,0,0,0
COc1cc(C(=O)OCC(=O)N2CCC(Cc3ccccc3)CC2)c([N+](=O)[O-])cc1OC,0,0,0,0,44.1,0
O=C(Nc1ccccc1F)c1ccc(N2CCCC2)nn1,0,-,0,0,0,0
Cc1ccc(NC(=O)CSc2nnc(-c3cnccn3)n2Cc2ccco2)cc1,53,0,0,0,-,0
COc1cc(C)ccc1OCC(=O)N1CCCC(c2nn(C)c3nccnc23)C1 (centres undefined),0,0,0,0,0,0
